Laboratory results taken from PubChem BioAssay (NCI).
About 83,000 compounds went through this panel and 20% of them were active in at least one assay; those are over-represented in the sample as a whole.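 Cells were grown in 96-well plates and exposed to the test compound at a single concentration for 48 hours; results are reported as percent growth, with values below 10 considered active.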 Activity calls are given as the source filed them.

Legend:
Assay in all cases: NCI-60 one-dose screen, 48 h (100 = growth as untreated, 0 = no growth, -100 = all killed)
Conditions in all cases: 10 µM unless noted
HT29 colon = system: HT29 colon
SNB-75 CNS = system: SNB-75 CNS
U251 CNS = system: U251 CNS
PC-3 prostate = system: PC-3 prostate
SK-MEL-5 melanoma = system: SK-MEL-5 melanoma
UACC-62 melanoma = system: UACC-62 melanoma
LOX IMVI melanoma = system: LOX IMVI melanoma
SK-MEL-28 melanoma = system: SK-MEL-28 melanoma
SK-MEL-2 melanoma = system: SK-MEL-2 melanoma
EKVX NSCLC = system: EKVX NSCLC
SN12C renal = system: SN12C renal
UO-31 renal = system: UO-31 renal
TK-10 renal = system: TK-10 renal
ACHN renal = system: ACHN renal
CAKI-1 renal = system: CAKI-1 renal
A498 renal = system: A498 renal
CCRF-CEM leukemia = system: CCRF-CEM leukemia
MOLT-4 leukemia = system: MOLT-4 leukemia
SR leukemia = system: SR leukemia
SNB-19 CNS = system: SNB-19 CNS

Measured: growth

Nc1ccc(C2=Nc3cccc4cccc(c34)S2)cc1
inactive: HT29 colon 98.5% | SNB-75 CNS 71.4% | U251 CNS 91.8% | PC-3 prostate 71.6% | SK-MEL-5 melanoma 88.9% | UACC-62 melanoma 79.8% | LOX IMVI melanoma 91.8% | SK-MEL-28 melanoma 111% | SK-MEL-2 melanoma 87.5% | EKVX NSCLC 67.3% | SN12C renal 94.2% | UO-31 renal 60.4% | TK-10 renal 88.3% | ACHN renal 81.3% | CAKI-1 renal 75.7% | A498 renal 55.9% | CCRF-CEM leukemia 68.4% | MOLT-4 leukemia 82.2% | SR leukemia 57.5%

O=C1OCC/C1=C\OCCCO/C=C1\CCOC1=O
inactive: HT29 colon 105% | SNB-75 CNS 97.1% | SNB-19 CNS 104% | SK-MEL-5 melanoma 105% | UACC-62 melanoma 91% | LOX IMVI melanoma 98.8% | SK-MEL-28 melanoma 125% | SK-MEL-2 melanoma 104% | EKVX NSCLC 101% | SN12C renal 99.3% | UO-31 renal 90.7% | TK-10 renal 110% | ACHN renal 103% | CAKI-1 renal 106% | A498 renal 119% | CCRF-CEM leukemia 107% | MOLT-4 leukemia 111%

N=c1ccn2c(n1)O[C@@H]1[C@@H](O)[C@H](CO)O[C@@H]12
inactive: HT29 colon 54.2% | SNB-75 CNS 82.8% | SNB-19 CNS 64.8% | PC-3 prostate 57.9% | UACC-62 melanoma 81.2% | LOX IMVI melanoma 67.9% | SK-MEL-28 melanoma 69.9% | SK-MEL-2 melanoma 82.7% | EKVX NSCLC 98.8% | SN12C renal 54.3% | UO-31 renal 15.5% | ACHN renal 11.8% | CAKI-1 renal 55.3% | A498 renal 99.3% | CCRF-CEM leukemia 31.5% | MOLT-4 leukemia 28.2%

Cc1cc2c(cc1C)Nc1sc(NC(=O)CN3CCN(C)CC3)nc1C(=O)N2
inactive: HT29 colon 99.8% | SNB-75 CNS 104% | SNB-19 CNS 96.6% | PC-3 prostate 101% | UACC-62 melanoma 105% | SK-MEL-28 melanoma 108% | SN12C renal 103% | UO-31 renal 94.3% | TK-10 renal 99.9% | ACHN renal 111% | CAKI-1 renal 106% | A498 renal 102% | CCRF-CEM leukemia 98.3% | MOLT-4 leukemia 87.4% | SR leukemia 79%

Clc1ccc(CCC(Cn2ccnc2)Sc2c(Cl)cccc2Cl)cc1 (stereo not given)
inactive: HT29 colon 26.7% | SNB-75 CNS 92.5% | SNB-19 CNS 80.2% | PC-3 prostate 26.5% | UACC-62 melanoma 55% | LOX IMVI melanoma 40.5% | SK-MEL-28 melanoma 102% | SK-MEL-2 melanoma 72.8% | EKVX NSCLC 52.2% | SN12C renal 55.6% | UO-31 renal 30.5% | TK-10 renal 52.4% | ACHN renal 65.4% | CAKI-1 renal 43.3% | A498 renal 73.7% | CCRF-CEM leukemia 35.1%

NC(=Nc1ccccc1)SCCCCSC(N)=Nc1ccccc1
inactive: HT29 colon 94.8% | SNB-75 CNS 68% | SNB-19 CNS 99.3% | SK-MEL-5 melanoma 93.7% | UACC-62 melanoma 66.5% | SK-MEL-28 melanoma 96.7% | SK-MEL-2 melanoma 98.5% | EKVX NSCLC 80.4% | SN12C renal 87% | UO-31 renal 31% | TK-10 renal 97.3% | ACHN renal 75.4% | CAKI-1 renal 74.2% | A498 renal 82.3% | MOLT-4 leukemia 70.3%

COc1cc(NC(=O)c2cc3ccccc3cc2O)c(OC)cc1Cl
inactive: HT29 colon 64.8% | SNB-75 CNS 40.9% | SNB-19 CNS 16% | UACC-62 melanoma 24% | SK-MEL-28 melanoma 43.6% | SN12C renal 10.2% | TK-10 renal 22.6% | A498 renal 25.4%
active: SK-MEL-5 melanoma -41.9% | LOX IMVI melanoma 3.45% | SK-MEL-2 melanoma -17.2% | EKVX NSCLC 9.25% | UO-31 renal -25.8% | ACHN renal 3.75% | CAKI-1 renal -2.48% | CCRF-CEM leukemia -17.4% | MOLT-4 leukemia -18.8%

COc1cc(Oc2cc(-c3cccnc3)ccc2NC(=O)Nc2ccc(F)cc2F)cc(OC)c1OC
inactive: HT29 colon 105% | SNB-75 CNS 83.8% | U251 CNS 92.2% | PC-3 prostate 84.3% | SK-MEL-5 melanoma 92.6% | UACC-62 melanoma 88.9% | LOX IMVI melanoma 107% | SK-MEL-28 melanoma 119% | SK-MEL-2 melanoma 112% | EKVX NSCLC 90.4% | SN12C renal 102% | UO-31 renal 76.8% | TK-10 renal 116% | ACHN renal 121% | CAKI-1 renal 94.3% | A498 renal 89.9% | CCRF-CEM leukemia 97.3% | MOLT-4 leukemia 84.9% | SR leukemia 97.4%

COc1ccc2nc3cc(Cl)ccc3c(N3CCN(c4ccnc(Nc5ccc(F)cc5)n4)CC3)c2c1
inactive: HT29 colon 83.3% | SNB-75 CNS 69.1% | SNB-19 CNS 82.4% | PC-3 prostate 67.3% | UACC-62 melanoma 77.4% | SK-MEL-28 melanoma 104% | SN12C renal 71.5% | UO-31 renal 56% | TK-10 renal 66.1% | ACHN renal 62.5% | CAKI-1 renal 72% | A498 renal 51.1% | CCRF-CEM leukemia 38.1% | MOLT-4 leukemia 20% | SR leukemia 43.2%

c1ccc(N2CCN(c3nncc4ccccc34)CC2)nc1
inactive: HT29 colon 98.2% | SNB-75 CNS 105% | U251 CNS 96.9% | PC-3 prostate 101% | SK-MEL-5 melanoma 97.5% | UACC-62 melanoma 99.6% | LOX IMVI melanoma 97.5% | SK-MEL-28 melanoma 108% | SK-MEL-2 melanoma 103% | EKVX NSCLC 110% | SN12C renal 102% | UO-31 renal 96% | TK-10 renal 105% | ACHN renal 115% | CAKI-1 renal 109% | A498 renal 97.8% | CCRF-CEM leukemia 102% | MOLT-4 leukemia 106% | SR leukemia 103%

COc1cc(/C=C/C(=O)c2c(-c3ccc(F)cc3)nc3sc(C)nn23)cc(OC)c1OC
inactive: SNB-75 CNS 10.2% | SNB-19 CNS 84.9% | PC-3 prostate 59.9% | SK-MEL-5 melanoma 27.1% | SK-MEL-28 melanoma 65.7% | SN12C renal 35.9% | UO-31 renal 21.5% | ACHN renal 24.6% | CAKI-1 renal 15.2% | A498 renal 85.2% | MOLT-4 leukemia 13.4%
active: HT29 colon 6.07% | LOX IMVI melanoma -19.7% | SK-MEL-2 melanoma -26.5% | CCRF-CEM leukemia -9.53% | SR leukemia 4.81%

Cc1cc(C(=O)O)c(C)cc1C(=O)O
inactive: HT29 colon 103% | SNB-75 CNS 97% | SNB-19 CNS 107% | PC-3 prostate 92.3% | SK-MEL-5 melanoma 99.9% | LOX IMVI melanoma 103% | SK-MEL-28 melanoma 108% | SK-MEL-2 melanoma 104% | EKVX NSCLC 122% | SN12C renal 106% | TK-10 renal 115% | ACHN renal 112% | CAKI-1 renal 102% | A498 renal 103% | CCRF-CEM leukemia 101% | MOLT-4 leukemia 87.7% | SR leukemia 105%

CC(=O)O[C@H]1C(=O)[C@@]2(C)C([C@H](OC(=O)c3ccccc3)[C@]3(O)C[C@H](OC(=O)[C@H](O)[C@@H](NC(=O)c4ccccc4)c4ccccc4)C(C)=C1C3(C)C)[C@]1(OC(C)=O)CO[C@@H]1C[C@@H]2O (stereo not given in full)
inactive: SNB-19 CNS 36.2% | PC-3 prostate 19.7% | UACC-62 melanoma 42.5% | LOX IMVI melanoma 44.3% | SK-MEL-28 melanoma 57.5% | EKVX NSCLC 48.3% | SN12C renal 38.1% | UO-31 renal 33.6% | TK-10 renal 20.6% | ACHN renal 41% | CAKI-1 renal 44.7% | A498 renal 30.8% | CCRF-CEM leukemia 14% | MOLT-4 leukemia 28.3%
active: HT29 colon 3.07% | SNB-75 CNS -19% | SK-MEL-2 melanoma -5.52%

N#CCCCCCn1c2ccccc2c2c3c(c4c5ccccc5[nH]c4c21)C(=O)N(O)C3=O
inactive: SNB-75 CNS 29.4% | EKVX NSCLC 46% | TK-10 renal 22%
active: HT29 colon 3.99% | U251 CNS -46.2% | PC-3 prostate -3.49% | SK-MEL-5 melanoma -97% | UACC-62 melanoma -35.7% | LOX IMVI melanoma -81% | SK-MEL-28 melanoma -2.36% | SK-MEL-2 melanoma 3.52% | SN12C renal 6.13% | UO-31 renal -44.9% | ACHN renal -81.6% | CAKI-1 renal -59.9% | A498 renal -76.3% | CCRF-CEM leukemia -1.67% | MOLT-4 leukemia -21.3% | SR leukemia -9.51%

Fc1ccc([C@@H]2CCNC[C@H]2COc2ccc3c(c2)OCO3)cc1
inactive: HT29 colon 14.9% | SNB-75 CNS 57.6% | SNB-19 CNS 80.2% | PC-3 prostate 53.6% | UACC-62 melanoma 57.5% | LOX IMVI melanoma 42.9% | SK-MEL-28 melanoma 94.4% | SK-MEL-2 melanoma 83.8% | SN12C renal 58.6% | UO-31 renal 40.4% | ACHN renal 67% | CAKI-1 renal 67% | A498 renal 86.1% | CCRF-CEM leukemia 60.6% | MOLT-4 leukemia 68.3%

Cc1cc(C(C)(C)c2cc(C)c(O)c(CN(C)C)c2)cc(CN(C)C)c1O
inactive: HT29 colon 76.3% | SNB-75 CNS 90.1% | U251 CNS 67.8% | PC-3 prostate 80% | SK-MEL-5 melanoma 85.8% | UACC-62 melanoma 75.5% | LOX IMVI melanoma 81.8% | SK-MEL-28 melanoma 79.2% | SK-MEL-2 melanoma 101% | EKVX NSCLC 92.3% | SN12C renal 96.3% | UO-31 renal 59.4% | TK-10 renal 94.2% | ACHN renal 86.2% | CAKI-1 renal 79.6% | A498 renal 69.5% | CCRF-CEM leukemia 100% | MOLT-4 leukemia 87.4% | SR leukemia 74.8%

COc1ccc(C2CC(c3ccc(OC)c(OC)c3)=NN2C(=O)c2cc(OC)c(OC)c(OC)c2)c(OC)c1 (stereo not given)
inactive: HT29 colon 59.9% | SNB-19 CNS 91.8% | U251 CNS 80.6% | PC-3 prostate 64.3% | SK-MEL-5 melanoma 42% | UACC-62 melanoma 58% | LOX IMVI melanoma 56.6% | SK-MEL-28 melanoma 80.2% | SK-MEL-2 melanoma 68.2% | EKVX NSCLC 86.7% | SN12C renal 91.3% | UO-31 renal 42.2% | TK-10 renal 87.7% | ACHN renal 65.2% | CAKI-1 renal 34.6% | CCRF-CEM leukemia 92.9% | SR leukemia 48.7%

CCC(C)CC(CC)NCCN1CCN(C(CC)CC(C)CC)C1=S (stereo not given)
inactive: SNB-19 CNS 47.1% | U251 CNS 25.2% | PC-3 prostate 33.4% | UACC-62 melanoma 23.9% | SK-MEL-28 melanoma 20.3% | SK-MEL-2 melanoma 94.1% | EKVX NSCLC 23% | SN12C renal 36.9% | UO-31 renal 41.4% | TK-10 renal 58.5% | ACHN renal 52.4% | CAKI-1 renal 59.6% | A498 renal 61.9% | CCRF-CEM leukemia 24.3% | MOLT-4 leukemia 38.5%
active: HT29 colon -24.6% | LOX IMVI melanoma -0.0423%
